# High-throughput results deposited in PubChem by Johns Hopkins Ion Channel Center.
# Sampled rows, rich in hits. Any-hit rate of the full collection: about 1.6%.
# KCNQ2 inh = KCNQ2 (rat) channel inhibition; O88943; AID 2156; hit rate 1.1% among 310,000; CHO-K1 KCNQ2, FluxOR thallium flux, 20 min; stronger effect = lower value; B-score at 10 µM;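 active means fluorescence ratio B-score at most minus 3 library SDs, with starting brightness B-score within 2 library SDs, cut at about -5.5 in these data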
# KCNQ2 pot = enhances the rat KCNQ2 potassium channel; O88943; CHO-K1 KCNQ2, FluxOR thallium flux fluorescence; stronger effect = higher value; B-score at 10 µM; hit rate 0.54% among 310,000; AID 2239;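 active means fluorescence ratio B-score at least 3 SD of library B-scores, with initial fluorescence B-score within 3 of them, cut at about 5.3 in these data; same plate scores as AID 2156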;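 further: B-score of peak minus minimum over baseline fluorescence ratio after K+ and Tl+ stimulus; positive B-score means potentiation of KCNQ2 with more thallium influx and brighter signal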
# KCNQ2 block conf = confirmation of rat KCNQ2 potassium channel inhibitors. activity change, negative = inhibition, % at 10 µM. shares compounds with KCNQ2 inh. KCNQ2-expressing cells, thallium flux, inhibition; stronger effect = lower value. AID 493025. hit rate 57% among 1,000;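 further: 0% = vehicle wells and values are ratio percent relative to vehicle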
# KCNQ1 spec = selectivity of KCNQ2 inhibitors against human KCNQ1; hit rate 15% among 1,000; activity change, negative = inhibition, % at 10 µM; shares compounds with KCNQ2 inh; AID 493026; KCNQ1-expressing cells, FluxOR thallium flux fluorescence; stronger effect = lower value;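 active means activity change at least 3 SD of negative controls below their mean in both duplicate wells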;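 further: CHO cells stably transfected with KCNQ1 and depolarized by potassium stimulus; peak minus minimum fluorescence over baseline after thallium addition; 0% = vehicle negative control and -100% = blank without thallium stimulus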
# CHO parental ctr = activity in parental CHO cells lacking KCNQ2. activity change, % at 10 µM. shares compounds with KCNQ2 inh. hit rate 14% among 1,000. thallium flux counter-screen; stronger effect = lower value. AID 493029;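 further: 0% = vehicle negative controls with stimulus buffer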
# KCNQ2 patch conf = confirmation of rat KCNQ2 potassium channel inhibitors; shares compounds with KCNQ2 inh; KCNQ2-expressing cells, automated patch clamp current; calls only at 10 µM; hit rate 49% among 550; AID 588531
# Numbers without * were called inactive; i = inactive; . = no result shown; + = active, no number. Unless noted, how the calls were made is not given here.
SMILES,KCNQ2 inh,KCNQ2 pot,KCNQ2 block conf,KCNQ1 spec,CHO parental ctr,KCNQ2 patch conf
COc1cccc(C(=O)OCC(=O)Nc2cc(C)c(C)cc2[N+](=O)[O-])c1,i,1.1,.,.,.,.
O=C(O)/C=C/c1ccc(S(=O)(=O)Nc2ccc(C(=O)NCC(=O)O)cc2)cc1,i,.,.,.,.,.
O=C(COC(=O)C1CCN(c2ccc(C(F)(F)F)cn2)CC1)c1ccccc1Cl,i,.,.,.,.,.
CCN1C(C(=O)c2ccccc2)=C(Nc2ccccc2C)c2ccccc2S1(=O)=O,-6.9*,-6.9,-34%*,-27%*,i,i
CN1CCN(CC(=O)N2CCn3c4c(c5cc(C6CCCCC6)ccc53)CCCC42)CC1 (stereo not given),-13*,-13,-30%*,i,i,i
Cc1ccc(N(C)S(=O)(=O)c2cc(-c3cnc(C4CC4)o3)ccc2C)cc1,-7.2*,-7.2,-15%*,i,i,i
O=S(=O)(c1cc(F)ccc1F)N1CCN2CCCC2C1 (stereo not given),i,.,.,.,.,.
Cc1ccccc1CN(C)CC(=O)Nc1ccccc1Oc1ccccc1,-7.5*,-7.5,-32%*,-32%*,-26%*,i
C/C(=N\NC(=O)c1cccc2ccccc12)c1ccccn1,i,.,.,.,.,.
O=C(OCC#CCSc1nnc(-c2cccc3ccccc23)o1)c1ccco1,i,.,.,.,.,.
CCN(C(=O)CN1CCOCC1)C1(C)C(=O)c2ccccc2C1=O,i,.,.,.,.,.
c1ccc(-c2noc(-c3ccccc3-c3ccccc3)n2)cc1,-8.6*,-8.6,-24%*,i,i,i
CC(C)CC(=O)Nc1c2c(nn1-c1cccc(Cl)c1)CS(=O)C2 (stereo not given),i,0.64,.,.,.,.
CCCn1ncc(CN2CCC(n3nccc3NC(=O)c3ccccc3Cl)CC2)c1C,i,0.06,.,.,.,.
CCN(CC)CCNC(=O)c1ccc(NC(=O)Cc2ccsc2)cc1,i,1.1,.,.,.,.
COc1cccc(CNC(=O)CCC2CCCN(C(=O)c3ccoc3)C2)c1 (stereo not given),i,0.47,.,.,.,.
O=C(COc1ccc(Cl)cc1Cl)NCCCCc1ccccc1,-7.8*,-7.8,i,i,i,.
COc1ccc(CNC(=O)CN(Cc2ccc(Cl)cc2)S(=O)(=O)c2ccccc2)cc1,-7.5*,-7.5,-30%*,i,i,i
CNC(=O)COc1ccc(Nc2nnc(-c3ccc(C)c(S(N)(=O)=O)c3)c3ccccc23)cc1,i,.,.,.,.,.
CC(NC(=O)CCC(=O)c1ccccc1)c1ccc(F)cc1 (stereo not given),-8.8*,-8.8,i,i,i,.
COc1cccc(NC(=O)NCCCCc2ccccc2)c1,i,2.6,.,.,.,.
Cc1ccc2c(C)c(C(=O)N3CCN(c4ncccn4)CC3)oc2c1C,-8.6*,-8.6,-29%*,i,i,+
c1ccc(C2CCC(N3CCN(c4ccccc4)CC3)CC2)cc1 (stereo not given),i,.,.,.,.,.
CCNC(=S)N(CCO)Cc1cc2cc3c(cc2[nH]c1=O)OCO3,i,.,.,.,.,.
O=C(CN(c1ccc(Cl)c(Cl)c1)S(=O)(=O)c1ccccc1)N1CCc2ccccc2C1,-9.4*,-9.4,-33%*,i,i,+
SMILES,KCNQ2 inh,KCNQ2 pot,KCNQ2 block conf,KCNQ1 spec,CHO parental ctr,KCNQ2 patch conf
COc1ccc(OCC(=O)Nn2c(-c3cccc(OC)c3)nc3ccccc3c2=O)cc1,i,.,.,.,.,.
CCOc1ccc(CN(CCC#N)C(=S)NC(=O)c2ccccc2)cc1,i,0.91,.,.,.,.
CC(C)C[C@H](NC(=O)N1CCn2c1nc1ccccc12)C(=O)N[C@@H](C(=O)O)c1ccccc1,i,.,.,.,.,.
CCN(CC)C(=O)C(=O)N/N=C/c1ccc(C(=O)O)cc1,i,3.6,.,.,.,.
O=C(NC(=S)Nc1nc2c(s1)CCCC2)c1ccccc1,i,3.9,.,.,.,.
COc1ccc(Br)cc1CNC(=O)CN1C(=O)C(c2ccccc2)Oc2cccnc21 (stereo not given),-7*,-7,-26%*,i,i,+
O=C(c1cc(Br)ccc1Cl)N1CCN(c2ccccn2)CC1,i,0.59,.,.,.,.
CCOC(=O)C(C)Sc1nc(C2CC2)cc(C(F)(F)F)c1C#N (stereo not given),-6.9*,-6.9,i,i,i,.
CCN(CC(=O)NCc1ccncc1)S(=O)(=O)c1ccccc1,i,.,.,.,.,.
CC(C)=CCc1cc2c(=O)c3c(O)c4c(cc3oc2c(O)c1O)OC(C)C4(C)C (stereo not given),-8.6*,-8.6,i,i,i,.
CCc1ccc(C(C(=O)NCc2ccc(OC)cc2)N(CCOC)C(=O)Cc2cccs2)cc1 (stereo not given),i,.,.,.,.,.
